RORgamma inh – inhibitors of mouse ROR gamma transcriptional activity; Drosophila S2 Gal4-RORgamma UAS-luciferase reporter, 20 h; Potency, µM (top dose mostly 53.6 µM), inactives show at the highest dose activity change, negative = inhibition, most hits filed as inhibitors; 310,000 tested, 5.4% active; AID 2551; further: nearly all actives have a fitted effect of over 60% in size
Target sequence (P51450 whole entry, looked up, the tested form may be a part): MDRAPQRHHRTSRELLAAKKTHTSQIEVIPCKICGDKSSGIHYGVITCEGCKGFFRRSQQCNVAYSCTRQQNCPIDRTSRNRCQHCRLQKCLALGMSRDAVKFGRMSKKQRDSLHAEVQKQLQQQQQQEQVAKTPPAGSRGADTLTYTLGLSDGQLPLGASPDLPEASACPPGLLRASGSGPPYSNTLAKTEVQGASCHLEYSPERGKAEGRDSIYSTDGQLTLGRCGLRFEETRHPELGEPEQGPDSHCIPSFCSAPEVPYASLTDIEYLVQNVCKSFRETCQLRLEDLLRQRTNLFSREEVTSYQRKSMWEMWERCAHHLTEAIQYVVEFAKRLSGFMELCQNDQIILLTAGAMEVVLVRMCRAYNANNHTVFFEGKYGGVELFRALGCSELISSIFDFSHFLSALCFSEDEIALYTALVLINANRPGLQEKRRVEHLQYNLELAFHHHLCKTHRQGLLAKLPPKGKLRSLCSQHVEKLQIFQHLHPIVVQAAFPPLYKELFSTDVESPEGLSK
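Compounds are pin-transferred onto Drosophila Schneider cells expressing a copper-inducible Gal4–ROR gamma transactivation domain fusion. After 1 hr, copper sulfate is added to 700 uM final; luciferase is read 20 hr later.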
KinaseGlo FLuc – counter-screen: inhibitors of Kinase-Glo firefly luciferase; 200,000 tested, 0.28% active; AID 1379; Potency, µM (series often up to 38.3 µM), for inactives: at the highest dose activity change, negative = inhibition, actives largely listed as inhibitors; Kinase-Glo luciferase, ATP luminescence, 8 min; further: nearly all actives have a fitted effect of over 60% in size
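Kinase-Glo luciferase light output from ATP and luciferin was measured with 10 uM ATP, within the enzyme's linear range. Buffer: 50 mM imidazole pH 7.2, 50 mM KCl, 7 mM MgCl2, 0.01% Tween 20, 0.05% BSA; luminescence read after 8 min at ambient temperature.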
Gal4-VP16 FLuc – counter-screen for ROR gamma inhibitors: Gal4-VP16 reporter. Drosophila S2 Gal4-VP16 UAS-luciferase, luminescence, 20 h. 310,000 tested, 3.5% active. AID 2546. Potency, µM (top dose mostly 53.6 µM), without a hit: top-dose activity, negative = inhibition, actives largely listed as inhibitors;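 further: Gal4-VP16 expression switched on by copper sulfate through the metallothionein promoter; nearly all actives have a fitted effect of over 50% in size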
Numbers without * were called inactive; ? = inconclusive; . = no result shown; [ ] = another dose, or the depositor's remark. This is a sample that favours compounds with a hit; in the whole collection about 6.2% have one here. The call rests on the fitted dose curve; in most records, active means well fitted curve in the direction sought with a large enough effect; inconclusive means small, poorly fitted or top-dose-only effect, or another doubt; inactive means no such curve, though single readings can be large; an effect the other way counts as inactive or inconclusive. On the % scale 0 is the no-effect control and ±100 the full control effect; potency means the concentration at half of the fitted maximal effect.

SMILES | RORgamma inh | KinaseGlo FLuc | Gal4-VP16 FLuc
Cc1ccc(O)c(C2=Nc3ccccc3C2(C)C)c1 | 13% | -6% | -6%
COc1cc(Br)cc(/C=C/c2ccc3cccc(O)c3n2)c1OC | 2.5µM* | . | ?
COc1cccc(C(=O)NC(=S)Nc2ccccc2N2CCOCC2)c1 | 4µM* | . | 6.3µM*
O=C(O)C1=CC(O)[C@@H](O)C(O)C1 (stereo partly drawn) | -15% | -1% | -2%
Cc1nn(-c2ccccc2)c2c1C(c1cccs1)C(C#N)=C(N)O2 (stereo not drawn) | 6% | -2% | 15%
Oc1ccc(/C=N/NC(=S)Nc2cccnc2)c(O)c1O | -35% | . | -11%
COc1ccc(OC)c(C2SCCN2S(C)(=O)=O)c1 (stereo not drawn) | 11µM* | -2% | 3%
Cc1ccccc1NC(=S)N/N=C1\CC(C)(C)Oc2ccc(O)cc21 | ? | 4% | -8%
CC1C/C(=N/N=C2/NC(=O)CS2)CC(C)(C)C1 (stereo not drawn) | 2.2µM* | 0% | 5µM*
O=C(CCN1CCc2ccccc2CC1)c1ccc2c(c1)OCCO2 | 6.3µM* | -3% | 4µM*
COC(=O)C1=C(C)N(C)C(=O)NC1c1ccc(O)c(Cl)c1 (stereo not drawn) | ? | 1% | 1%
O=C(N[C@@H](c1ccccc1)[C@@H]1C[C@H]1C(=O)NCc1ccccc1)OCc1ccccc1 | ? | 0% | ?
Cc1cccc(CC(=O)Nc2sc(C(C)C)cc2C(=O)N2CCOCC2)c1 | ? | . | 1%
O=c1c2sccc2nc(SCc2cc(=O)n3cc(Br)ccc3n2)n1Cc1ccccn1 | -25% | -1% | 17%
COc1ccc(CN2CCN(CCc3ccccc3)C(CCO)C2)c(Cl)c1OC (stereo not drawn) | -7% | . | 2%
O=C(Nc1nnc(-c2cccs2)o1)C1CC1 | 7.1µM* | . | 7.1µM*
COc1ccc(-n2c(=S)[nH]c3cc(C(=O)NCc4ccccc4OC)ccc3c2=O)c(OC)c1 | 14µM* | . | 14µM*
COc1cc(/C=C/C(C)=O)cc(OC)c1OC | -4% | 21% | 30%
Cc1noc(C)c1C(=O)N1CCC2(CCN(C(=O)Nc3ccccc3)CC2)CC1 | 1% | 1% | -9%
NS(=O)(=O)c1ccc(N=Nc2ncccc2O)cc1 | . | -5%[7.66 µM] | .
COC(=O)N/N=C/c1c[nH]c2ccccc12 | 5% | -5% | 3%
COc1ccc(C2C3=C(CCCC3=O)N(CC(=O)O)C3=C2C(=O)CCC3)cc1Cl | -34% | . | -12%
CC(C)NS(=O)(=O)c1ccc(NC(=O)C(C)Oc2ccc(C(=O)c3ccccc3)cc2)cc1 (stereo not drawn) | ? | 0% | 7.1µM*
CN(Cc1ccccn1)Cc1cn(Cc2ccccc2)nc1-c1ccc2c(c1)OCO2 | -33% | -3% | -18%
CCC1=NN(C(=O)Cc2ccc(OC)cc2)C(O)(C(F)(F)F)C1 (stereo not drawn) | 11µM* | -5% | ?
SMILES | RORgamma inh | KinaseGlo FLuc | Gal4-VP16 FLuc
CC1(C)S[C@H]2C(NC(=O)[C@@H](N)c3ccc(O)cc3)C(=O)N2[C@@H]1C(=O)O (stereo partly drawn) | -12% | -4% | 1%
CCN(CC(=O)NCc1ccc(Cl)cc1)C(=O)CCc1ccccc1O | 19% | . | 3%
CCNC(=S)Nc1cccc([N+](=O)[O-])c1 | -1% | 15% | -1%
Cc1cc(O)c2c(c1O)C(=O)C(O)=C(O)C2=O | -44% | 1% | -14%
CCC(=O)Nc1nnc(-c2ccccn2)o1 | ? | . | 0%
N#Cc1c(NC(=O)CSc2ncn[nH]2)sc2c1CCCCC2 | 0.4µM* | 1% | 0.16µM*
Cc1cc(C)n(CCC(=O)N/N=C/c2ccccc2O)n1 | 1.3µM* | 5% | 1.3µM*
COC(=O)C1CCCCN1C(=O)c1cc(COc2cccc3cnccc23)on1 (stereo not drawn) | -29% | . | ?
CC(C)C(C(=O)O)N1CCS(=O)(=O)CC1 (stereo not drawn) | -5% | -1% | 2%
COc1ccc(OC)c(S(=O)(=O)ON2C(=O)c3ccccc3C2=O)c1 | 5.6µM* | . | 7.9µM*
c1ccc(-c2nccc(-c3ccc4c(c3)OCO4)n2)cc1 | 23% | -3% | ?
CCS(=O)(=O)N1CCC(NC(=O)C(Cc2cc(OC)ccc2OC)NC(C)=O)CC1 (stereo not drawn) | -15% | . | -12%
CC(=O)c1cccc(NS(=O)(=O)c2ccc(C(=O)Nc3ccccc3)cc2)c1 | ? | . | 10µM*
COc1ccc(C(=O)Nc2nc3ccc4nc(C)sc4c3s2)cc1 | ? | -3% | 3%
COc1ccc(Cc2n[nH]c(=S)n2-c2ccc3c(c2)OCCO3)cc1 | 8.9µM* | -2% | -1%
CC(=C\c1ccccc1)/C=C1/SC(=S)N(CCC(=O)O)C1=O | 0% | . | 2%
COc1cc(C(=O)N/N=C(\C)c2ccccn2)cc(OC)c1OC | 7% | . | -7%
C=CCn1c(N)c(C(=O)OCCC)c2nc3ccccc3nc21 | -14% | . | 1%
O=C(N/N=C/c1cn(CCOc2ccccc2)c2ccccc12)c1ccncc1 | 6.3µM* | 0% | 10µM*
Cc1c(NC(=O)COC(=O)C2(c3ccccc3F)CCCC2)c(=O)n(-c2ccccc2)n1C | 1% | 3% | 3%
COc1ccc(/C=C/C(=O)OCC(=O)NC(=O)NC(C)(C)C)cc1 | 33% | 2% | -12%
CCOC(=O)CCCNC(=O)CCNC(=O)c1ccc(OCC(C)C)cc1 | -5% | . | -8%
S=c1nc[nH]c2c1cnn2-c1ccccc1 | 3.5µM* | . | 4µM*
O=C(CSCc1c(F)cccc1Cl)Nc1ccccc1C(=O)N1CCOCC1 | 10% | -1% | 2%
Cc1ccc(-n2cccc2C(=S)N=P(N(C)C)(N(C)C)N(C)C)cc1 | 2.2µM* | 7% | 6.3µM*
SMILES | RORgamma inh | KinaseGlo FLuc | Gal4-VP16 FLuc
COc1ccc(-c2nnc(Nc3nc4c(OC)cccc4s3)o2)cc1 | 11µM* | -2% | 13µM*
CCCCc1nc2c(c3c1C[C@H](C)OC3)CN(C(=O)c1ccco1)CC2 | . | -5%[7.66 µM] | .
COc1ccc2nc3c(c([Si](C)(C)C(C)(C)C)c2c1)Cn1c-3cccc1=O | 13µM* | -6% | 11µM*
CN1CCN(c2nc(-c3ccccn3)nc3ccccc23)CC1 | -30% | -4% | -17%
NCCOB(c1ccccc1)c1ccccc1 | ? | -5% | ?
O=C(NC(=S)N1CCN(c2ccc([N+](=O)[O-])cc2Cl)CC1)c1ccco1 | 0.02µM* | 0% | 0.032µM*
CC(N)COC(=O)C(CCCCN)NC(=O)Cc1c(-c2ccc3ccccc3c2)[nH]c2c1ccc1ccccc12 (stereo not drawn) | 11% | . | -8%
O=C(O)c1cccc(NC2=Nc3cccc4cccc2c34)c1 | 15% | . | 17%
CC1CC(C)(C)NC(=S)N1CC(=O)NCc1ccc(Cl)cc1 (stereo not drawn) | 11µM* | 0% | ?
COc1cc2cc3c4cc(OC)c(OC)cc4cc[n+]3c(C)c2cc1OC | 32% | 0% | -8%
S=C1NCN(C2CCCCC2)CN1CCc1ccccc1 | 2.8µM* | . | 4µM*
CCC(=O)c1ccc(OC(=O)N2CCOCC2)cc1 | 0% | . | -2%
Cc1cccc(C(=O)N(Cc2nc3ccccc3c(=O)[nH]2)C2CCCCC2)c1 | ? | 0% | -6%
Cn1c(SCC(=O)NCc2ccc(F)cc2)nc2ccccc21 | -26% | . | 2%
COc1cc(CC(=O)Nc2nccs2)cc(OC)c1OC | -13% | 0% | -8%
S=C(NCc1ccccc1)NC1CCCCC1 | 4µM* | -3% | 18µM*

Compound activity as filed in PubChem BioAssay.
